Screening data as filed in PubChem BioAssay.
NS1 inh: qHTS Assay for Inhibitors of Influenza NS1 Protein Function; Potency, µM (series often up to 46.1 µM), inactives show top-dose activity, positive = more growth; 270,000 compounds, 0.4% hits; AID 2326, 2010; calls by dose curve; also: potency is read from the fitted curve at half-maximal effect; actives are rising curves; nearly all actives have a fitted effect of over 50% in size
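A cell-based growth assay was used: compounds that relieve NS1-induced slow growth of budding yeast raise OD600. Assay medium was yeast nitrogen base with ammonium sulphate and -URA supplement, pH 6.0, with 2% galactose.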
CHX counter: Cycloheximide Counterscreen for Small Molecule Inhibitors of Shiga Toxin | max response, % | AID 2314, 2010 | cell reporter, cycloheximide protein synthesis inhibition counterscreen | 300,000 compounds, 12% hits; in the data active = max response mostly above about 13%, no sharp cut-off; inactive = mostly below about 14%; also: read at 38.3 µM for the half of the compounds with a filed dose; 0% is about no effect
Shiga toxin inh: A qHTS for Small Molecule Inhibitors of Shiga Toxin | 290,000 compounds, 9.2% hits | inhibition, % at 38.7 µM | Vero cells, Shiga toxin protein synthesis inhibition reporter; in the data active = inhibition mostly above about 28%, no sharp cut-off; inactive = mostly below about 43%; also: 0% is about no effect
AmpC inh detg: qHTS Inhibitors of AmpC Beta-Lactamase (assay with detergent). AID 485294, 2010. AmpC hydrolysis of nitrocefin, absorbance 480 nm, 0.01% Triton. Potency, µM (series often up to 114 µM), for the others: top-dose activity change, negative = inhibition, actives largely listed as inhibitors. P00811. 370,000 compounds, 0.041% hits;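 also: potency is read from the fitted curve at half-maximal effect; 0% = no-compound wells and -100% = no-enzyme wells; nearly all actives have a fitted effect of over 25% in size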
Target sequence (P00811 whole entry, looked up): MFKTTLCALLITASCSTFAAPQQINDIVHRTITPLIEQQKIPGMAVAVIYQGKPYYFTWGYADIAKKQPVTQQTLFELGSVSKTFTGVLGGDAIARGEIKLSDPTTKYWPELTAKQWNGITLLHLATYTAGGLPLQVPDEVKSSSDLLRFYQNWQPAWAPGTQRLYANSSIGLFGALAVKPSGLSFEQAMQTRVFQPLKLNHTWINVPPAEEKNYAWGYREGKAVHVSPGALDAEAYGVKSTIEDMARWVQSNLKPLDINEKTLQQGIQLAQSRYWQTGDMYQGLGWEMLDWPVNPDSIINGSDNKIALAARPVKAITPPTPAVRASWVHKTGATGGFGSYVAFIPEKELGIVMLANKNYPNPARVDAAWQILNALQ
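20 mM phosphate pH 7.0 + 0.01% (detergent screen) or 0.0001% Triton X-100; 5.3 nM AmpC reagent; cpd preinc 15 min RT; nitrocefin (800 uM stock) to start; A480 q20 s × 4 min; Activity was normalised to no-enzyme and no-compound control wells.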
AmpC no deterg: qHTS Inhibitors of AmpC Beta-Lactamase (assay without detergent). Potency, µM (top dose mostly 57.1 µM), for the others: at the highest dose activity change, negative = inhibition, actives largely listed as inhibitors. AID 485341, 2010. AmpC nitrocefin hydrolysis, absorbance 480 nm, 0.0001% Triton. 330,000 compounds, 0.52% hits;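 also: potency is read from the fitted curve at half-maximal effect; plate controls were no compound for no effect and no enzyme for full effect; nearly all actives have a fitted effect of over 20% in size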
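20 mM phosphate pH 7.0 + 0.01% (detergent screen) or 0.0001% Triton X-100; 5.3 nM AmpC reagent; cpd preinc 15 min RT; nitrocefin (800 uM stock) to start; A480 q20 s × 4 min; Activity was normalised to no-enzyme and no-compound control wells.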
* marks the source's active call; other numbers are inactive results; i = inactive; ? = inconclusive; / = no result shown; + = active, no number; [ ] = another dose, or the depositor's remark. Shown is part of a subset that was picked to be rich in hits. Unless noted, calls follow the shape of the dose curve; as a rule, active = well fitted curve in the direction sought with a large enough effect; inconclusive = small, poorly fitted or top-dose-only effect, or another doubt; inactive = no such curve, though single readings can be large; an effect the other way counts as inactive or inconclusive.

SMILES	NS1 inh	CHX counter	Shiga toxin inh	AmpC inh detg	AmpC no deterg
Cc1ccc(NC(=O)CN2C(=O)C(c3ccc(F)cc3)=NC2(C)C)c(C)c1	/	/	/	7%	/
CSc1nc2ccc(NC(=O)CSc3nnc(N)s3)cc2s1	8%	33*	49	3%	-42%
COc1cc(/C(C)=N/NC(=O)CSc2nncn2C)ccc1OCc1ccccc1Cl	-14%	38*	84*	0%	385%
COc1ccccc1NC(=O)CSc1nnc(-c2ccccn2)o1	-6%	-2	29	?	-5%
Nc1c(C(=O)N2CCCCC2)sc2nc3c(cc12)CCCC3	-17%	50*	108*	-4%	-13%
CC(C)(CC(=O)O)CC(=O)N1CCCN(c2nc3ccc(Cl)cc3s2)CC1	4%	16*	67*	-5%	-1%
CCOc1ccc(/C=N/NC(=O)CC(=O)NCc2ccccc2)cc1	-1%	-2	-14	-11%	-13%
Cc1cccc(C(=O)NNC(=O)c2ccc(Cl)cc2)c1O	-20%	30*	79*	?	-23%
C=CCN1C(=O)CS/C1=N\S(=O)(=O)c1ccc(Cl)cc1	10%	-1	-7	-3%	-21%
COc1ccc(CNC(=O)c2ccc(-c3nc(CSc4ccc(C)cc4)c(C)o3)cc2)c(OC)c1	/	/	/	4%	/
COc1ccc(-c2cn3cc(Br)cnc3n2)cc1	-2%	25*	23	-1%	-17%
CCOc1ccc(CCNC(=O)c2cccc(-n3c(C)nc4cccnc43)c2)cc1	/	/	/	-4%	/
COc1ccc(Oc2cc(Cl)nc(N)n2)cc1	-3%	12	12	3%	-10%
Cc1cnc(NC(=O)c2cc3ccccc3o2)s1	3%	18*	47	1%	-22%
Cc1cccc(OCc2nnc(SCc3nc4ccccc4c(=O)[nH]3)o2)c1	1%	-1	-7	3%	-26%
CN(C)CCNC(=O)Cn1nc(N2CCN(c3ccccc3)CC2)ccc1=O	/	/	/	-6%	/
Cc1ccc(NC(=O)Cn2cc(C(=O)C3CC3)c3ccccc32)c(C)c1	-2%	33*	36*	0%	-8%
COc1ccc(/C=N/NC(=O)c2ccn[nH]2)cc1COc1ccc(Cl)cc1	-36%	31*	115	?	-40%
Cc1cc(C)nc(Nc2ccc(O)cc2)n1	2%	24*	41	-1%	-12%
O=C(CNC(=S)NC(=O)C1CCCCC1)c1ccccc1	-7%	75*	114*	-6%	-21%
COc1cc2c(cc1OC)C1O[C@](c3ccsc3)(C2)Oc2c1c(=O)oc1ccc(F)cc21	?	16*	i	4%[22.9 µM]	138%[11.4 µM]
CCOC(=O)c1ccc2c(c1)N(Cc1cccc(C(F)(F)F)c1)C(=O)c1ccccc1S2(=O)=O	/	/	/	5%	/
CCOc1ccccc1NS(=O)(=O)c1ccc2oc(=O)c3ncn(C)c3c2c1	/	/	/	27%	/
CCOC(=O)c1cc(C(=O)NCc2ccc(Cl)cc2Cl)nn1C	-9%	-2	17	-13%	-1%
CCS(=O)(=O)N1Cc2ccccc2CC1C(=O)Nc1ccc(F)cc1 (configuration not stated)	-12%	24*	36*	4%	-22%
SMILES	NS1 inh	CHX counter	Shiga toxin inh	AmpC inh detg	AmpC no deterg
CNc1ccc2nc3ccccc3[n+](C)c2c1	0%	35*	67*	3%	-45%
Clc1ccccc1-c1nnc(-c2cccs2)o1	/	41*	89*	10%	-25%
CC(=O)c1ccc2oc3ccccc3c(=O)c2c1	-15%	15	17*	-9%	-24%
C/C(=N/NC(=O)c1cccs1)c1c(C)[nH]n(-c2nc3ccccc3s2)c1=O	29%	11	20	-15%	-50%
O=C(Nc1c(C(=O)N2CCOCC2)cnn1-c1ccccc1Cl)c1ccco1	9%	1	-11	-13%	-6%
O=c1c2ccccc2nc(SCc2nc3ccccc3s2)n1Cc1ccco1	-5%	3	-2	-13%	-22%
COc1cccc(C(=O)NC2CCCC2)c1	5%	7	43	5%	3%
O=c1cc(-c2ccccc2)nc2cc(-c3ccco3)[nH]n12	8%	18*	44	5%	-41%
O=C(N/N=C/c1cc([N+](=O)[O-])ccc1O)c1c[nH]c2ccccc12	-2%	-3	11	-3%	-44%
O=C(/C=C/c1ccc(F)cc1)N1CCc2ccccc2C1	/	/	/	-5%	-13%
CCCC(=O)Nc1nc(-c2ccccc2)ns1	-27%	86*	28*	0%	-13%
CN1CCN(c2ccc(NC(=O)c3cc4ccccc4o3)cc2)CC1	7%	33*	57	-22%	-10%
CC(C)Oc1ccc(/C(O)=C2/C(=O)C(=O)N(CCN(C)C)C2c2ccco2)cc1 (configuration not stated)	-8%	39*	134*	?	-5%
COc1ccc(N(CC(=O)Nc2ccccc2C(=O)O)S(=O)(=O)c2ccc(C)c([N+](=O)[O-])c2)cc1	?	-2	-7	-1%	-25%
CCC(C(=O)OC)n1cnc2c(cnn2-c2ccc(F)cc2)c1=O (configuration not stated)	/	/	/	16%	/
COc1ccc(C(OCC(O)CN2CCC(O)CC2)c2ccc(OC)cc2)cc1 (configuration not stated)	6%	-8	17	-4%	15%
O=C(CNC(=O)c1ccc(Cl)cc1)NC1CCCCC1	5%	5	-30	0%	-17%
CC(C)(C)c1ccc(C(=O)Nc2cccc([N+](=O)[O-])c2)cc1	-15%	86*	96*	?	-43%
COc1ccccc1CNS(=O)(=O)c1ccc2c(c1)NC(=O)CO2	-1%	-12	-16	-5%	-19%
CCCc1nn(C)c(C(=O)Nc2ccc(C)c(C)c2)c1Cl	5%	32*	92*	-8%	1%
C=CCSc1nnc2c(n1)OC(c1ccco1)Nc1ccccc1-2 (configuration not stated)	-7%	40*	+	?	-29%
CC(=O)c1ccc(NC(=O)CSc2nnc3ccc(-c4ccc(Cl)cc4)nn23)cc1	/	/	/	0%	/
Cc1ccc(Cn2nnc3c(=O)[nH]c(C(=O)NCc4ccco4)nc32)cc1	-6%	25*	111*	?	-35%
Cc1ccc(NC(=O)CSc2nc(O)c(Cc3ccccc3)c(=O)n2-c2ccccc2)cc1	?	1	22	-7%	11µM*
CC(C)(C)c1ccc(C(=O)NNc2cc(N3CCCCC3)nc(N3CCCCC3)n2)cc1	5%	-2	16	-1%	0.16µM*
Cn1cc(SCC(=O)NCc2ccc(F)cc2)c2ccccc21	/	9	-14	-7%	-18%
O=C(N/N=C/C=C/c1ccccc1[N+](=O)[O-])c1cccs1	-2%	30*	23	-2%	-28%
CC(C)(C)c1ccc(C2Sc3ccccc3NC3=C2C(=O)c2ccccc23)cc1 (configuration not stated)	/	/	/	13%	/
CCn1cc(S(=O)(=O)c2cccc(Cl)c2)c(=O)c2cc(F)c(N3CCN(c4ccccc4)CC3)cc21	/	/	/	9%	/
COc1ccccc1CNC(=O)C1CCN(S(=O)(=O)Cc2ccccc2)CC1	/	/	/	19%	/
